Dicer processing: blocks human Dicer maturation of pre-miR-21. hit rate 6% among 47,000. Q9UPY3. cat-ELCCA pre-miR-21 Dicer processing, chemiluminescence; stronger effect = higher value. AID 1347074. z-score at 25 µM; in the data active = z-score above about 3, passing the limit was not always enough;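 also: plate controls were vehicle for no effect and no enzyme for full effect; higher signal means more uncleaved substrate so more Dicer inhibition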
Target sequence (Q9UPY3 whole entry, looked up): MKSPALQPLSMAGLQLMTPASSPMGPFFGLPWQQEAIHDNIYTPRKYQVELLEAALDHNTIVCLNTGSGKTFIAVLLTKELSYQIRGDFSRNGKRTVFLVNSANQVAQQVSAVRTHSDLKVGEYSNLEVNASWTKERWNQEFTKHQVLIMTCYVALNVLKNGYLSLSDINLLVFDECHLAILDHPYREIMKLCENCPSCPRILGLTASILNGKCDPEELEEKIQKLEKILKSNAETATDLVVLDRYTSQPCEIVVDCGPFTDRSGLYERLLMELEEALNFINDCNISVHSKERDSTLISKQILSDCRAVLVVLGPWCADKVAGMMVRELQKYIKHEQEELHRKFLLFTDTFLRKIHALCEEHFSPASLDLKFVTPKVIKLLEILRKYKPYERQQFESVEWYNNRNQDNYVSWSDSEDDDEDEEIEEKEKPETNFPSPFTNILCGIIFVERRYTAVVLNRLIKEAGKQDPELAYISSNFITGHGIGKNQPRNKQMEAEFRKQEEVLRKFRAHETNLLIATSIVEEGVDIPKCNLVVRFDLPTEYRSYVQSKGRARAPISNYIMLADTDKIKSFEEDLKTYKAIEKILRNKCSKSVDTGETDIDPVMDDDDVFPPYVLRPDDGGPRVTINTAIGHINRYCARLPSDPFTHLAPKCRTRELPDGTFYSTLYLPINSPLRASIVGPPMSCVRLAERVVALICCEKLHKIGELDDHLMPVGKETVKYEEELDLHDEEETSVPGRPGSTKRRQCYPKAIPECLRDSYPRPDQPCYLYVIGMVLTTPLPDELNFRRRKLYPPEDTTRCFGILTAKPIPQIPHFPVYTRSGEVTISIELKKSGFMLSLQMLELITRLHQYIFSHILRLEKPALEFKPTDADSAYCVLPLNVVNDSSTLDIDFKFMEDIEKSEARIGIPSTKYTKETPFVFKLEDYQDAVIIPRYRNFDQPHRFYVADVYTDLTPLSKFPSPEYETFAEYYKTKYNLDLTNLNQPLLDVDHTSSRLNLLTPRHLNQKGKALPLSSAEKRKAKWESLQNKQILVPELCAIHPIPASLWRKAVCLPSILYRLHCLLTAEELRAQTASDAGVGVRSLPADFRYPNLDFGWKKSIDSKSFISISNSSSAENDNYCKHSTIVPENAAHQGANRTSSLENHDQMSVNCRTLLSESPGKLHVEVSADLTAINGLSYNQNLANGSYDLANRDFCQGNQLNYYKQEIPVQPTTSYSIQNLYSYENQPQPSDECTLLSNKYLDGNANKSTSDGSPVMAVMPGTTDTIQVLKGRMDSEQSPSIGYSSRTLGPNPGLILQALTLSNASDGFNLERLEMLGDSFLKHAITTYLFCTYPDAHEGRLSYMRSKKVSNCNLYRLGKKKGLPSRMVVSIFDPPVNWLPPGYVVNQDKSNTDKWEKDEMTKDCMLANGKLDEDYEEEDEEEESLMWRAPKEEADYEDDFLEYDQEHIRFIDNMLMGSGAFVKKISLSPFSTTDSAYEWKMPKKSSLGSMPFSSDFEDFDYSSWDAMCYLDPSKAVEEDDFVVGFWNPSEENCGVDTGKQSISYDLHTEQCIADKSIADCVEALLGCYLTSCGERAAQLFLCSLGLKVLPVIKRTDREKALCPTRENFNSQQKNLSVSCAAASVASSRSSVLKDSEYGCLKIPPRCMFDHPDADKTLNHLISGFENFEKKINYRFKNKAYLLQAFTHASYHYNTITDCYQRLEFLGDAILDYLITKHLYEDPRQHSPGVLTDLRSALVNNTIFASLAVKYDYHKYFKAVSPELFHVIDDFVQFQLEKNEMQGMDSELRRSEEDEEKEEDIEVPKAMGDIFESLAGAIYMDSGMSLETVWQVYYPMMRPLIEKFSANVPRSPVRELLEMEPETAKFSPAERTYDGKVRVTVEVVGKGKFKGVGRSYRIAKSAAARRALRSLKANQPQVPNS
An asterisk follows results filed as active. Only a selection was taken, and hits are over-represented in it overall.

SMILES	Dicer processing
COCn1c(COc2ccc3ccccc3c2)nc2ccccc21	1.4
COc1ccc(-c2cc(=S)sc(N)c2C#N)cc1OC	-2.7
COc1ccc(OC)c(C2N=C(N)Nc3nc4ccccc4n32)c1 (stereo not drawn)	-1.2
CC1CCC2C(=O)N(c3ccc(Cl)cc3)C(=O)C2C1 (stereo not drawn)	-1.5
O=[N+]([O-])c1ccc(Sc2cc(Cl)ccc2Cl)nc1	4.7*
COc1ccc(C2Oc3ccccc3C3CC(c4ccccc4O)=NN32)cc1 (stereo not drawn)	5.3
COc1ccccc1NC(=O)c1c(NC(=O)c2ccco2)sc2c1CCC2	0.05
O=C(Cc1c(F)cccc1Cl)NC(=O)Nc1ccc(F)c(Cl)c1	3.9*
O=C(N/N=C/c1c(Cl)cccc1Cl)N/N=C/c1c(Cl)cccc1Cl	0.38
CCOC(=O)c1c(NC(=O)Nc2ccc(C)cc2)sc2c1CCN(C)C2	2.1
CCOC(=O)c1c(NC(C)=O)sc2c1CCCC2O (stereo not drawn)	0.39
CS(=N)(=O)c1ccc(Oc2ccc([N+](=O)[O-])cn2)cc1 (stereo not drawn)	-1
CC1=C(C(=O)OCc2ccccc2)C(c2ccc(C)s2)C2=C(CCCC2=O)N1 (stereo not drawn)	0.6
CCSCCOC(=O)C1=C(C)NC2=C(C(=O)CCC2)C1c1ccc(OC)c(Br)c1 (stereo not drawn)	2.2
COC(=O)C1=C(C)NC2=C(C(=O)CC(c3ccc(Cl)cc3)C2)C1c1ccc(O)c(OC)c1 (stereo not drawn)	1.5
CCOC(=O)C(=O)Oc1ccc2c(c1)C(C)=CC(C)(C)N2	1
O=C(COC(=O)CN1C(=O)C(=O)c2ccccc21)NCc1ccco1	1.4
CCOc1ccc(C2c3c(oc4ccccc4c3=O)C(=O)N2c2ccc(C)cn2)cc1OCC (stereo not drawn)	-1.4
CC12CN3CC(C)(CN(C1)C3c1cc(Br)ccc1O)C2 (stereo not drawn)	0.72
O=C1CSC(c2cccnc2)N1c1c(F)cccc1Cl (stereo not drawn)	-0.05
Cc1ccc2c(c1C)NC(=O)CC(c1ccccc1O)=N2	1.6
Cn1c(=O)c(I)c(O)c2ccccc21	5.3*
CCCCCCCNc1c2c3c(cccc3n(C)c1=O)C(=O)c1ccccc1-2	-0.78
CCOC(=O)N1CCc2c(sc(NC(=O)CN3CCc4ccccc43)c2C#N)C1	5.3*
O=C(C1CCCCC1)N(Cc1ccc(Br)cc1)c1ccc(F)cc1	-0.09
SMILES	Dicer processing
CC12CCC(C1)C(C)(C)C2NC(=O)c1ccc(Cl)cc1 (stereo not drawn)	0.16
CCOc1cc(-c2ccc(OC)cc2)cc(=O)c2c(C)oc(C)c12	-0.25
COc1ccc(-c2c(N)n(-c3ccccc3)c(=O)c3cc([N+](=O)[O-])ccc23)cc1OC	3.4*
O=C(Nc1ccc(Cl)cc1)Nc1cc(Cl)sc1Cl	4.7*
Cc1ccc(-c2nc(-c3ccccc3)no2)cc1	0.12
COCCCN1C(=O)C(=O)/C(=C(\O)c2ccc3c(c2)CC(C)O3)C12C(=O)N(C)c1ccccc12 (stereo not drawn)	0.99
C=CCNC(=O)Cc1coc2ccc3ccccc3c12	-1.5
COc1ccc(Oc2nc3c(c(=O)n(Cc4ccc(Br)cc4)c(=O)n3C)n2C)cc1	4.1*
O=c1oc2cccnc2n1Cc1ccc(Cl)cc1	-0.59
CCCC(NC1CCS(=O)(=O)C1)C(=O)O (stereo not drawn)	-1.2
CCOC(=O)/C(C#N)=C/N1CCN(c2ccc([N+](=O)[O-])cn2)CC1	-2.3
Cc1ccc(C2C(C(=O)c3ccccc3)=NOC23C(=O)c2ccccc2C3=O)cc1 (stereo not drawn)	1.3
CC(C)(C)SCCNc1nc(Oc2ccc(Cl)cc2)nc(Oc2ccc(Cl)cc2)n1	0.58
CCn1nc(C)cc1-c1nnc(SCC(=O)c2ccccc2)n1-c1ccc(Cl)cc1	0.3
CC1CCc2c(sc3ncnc(Sc4ccccc4)c23)C1 (stereo not drawn)	-0.63
CCN(CCC#N)c1ccc(N=Nc2c(O)ccc3ccccc23)cc1	6.1*
Cn1nc(C(F)(F)C(F)F)cc1-c1ccccc1O	5.3*
O=C1CC(c2ccccc2)Cc2nc(NCc3ccco3)ncc21 (stereo not drawn)	3.9*
CC(=O)Nc1cc(C)c(NS(=O)(=O)c2ccc(C)cc2)c(C)c1	-1.1
FC(F)(F)c1[nH]ncc1-c1nnnn1-c1ccc(Cl)cc1	4.8*
CSc1cccc(NC(=O)CN(c2ccccc2)S(=O)(=O)N(C)C)c1	-1.7
Cc1ccc2cccc(OC(=O)c3ccco3)c2n1	0.98
Cc1onc(-c2c(Cl)cccc2Cl)c1C(=O)ONC(=O)C(C)(C)C	0.7
Cc1ccc(N2C(=O)c3oc4ccccc4c(=O)c3C2c2ccc(Br)cc2)nc1 (stereo not drawn)	2.7
O=C(COc1ccc2c(=O)c(Oc3ccccc3Br)coc2c1)OC1CCCCC1	-0.81
SMILES	Dicer processing
C=CCOC(=O)C1=C(C)NC2=C(C(=O)CCC2)C1c1ccc(OC)c(OC)c1 (stereo not drawn)	-1
CC(=O)Oc1ccc2oc(=O)sc2c1	-1.2
Cc1ccc(N2C(=O)c3ccccc3C2C(=O)c2cc(C)ccc2O)cc1 (stereo not drawn)	11*
O=c1cc(CSc2nc3ccccc3s2)[nH]c2[nH]n(-c3ccccc3)c(=O)c12	0.06
CCNc1[nH]c(=S)nc2c1cnn2-c1ccccc1	-0.66
Cn1ncc(-c2nc(-c3ccc(Cl)cc3)cs2)c1N	1.2
CCN(CC)C(=S)Oc1ccccc1[N+](=O)[O-]	-0.83
CC1CC(=O)c2cnc(N3CCCCC3)nc2C1 (stereo not drawn)	1.9
CS/C(N)=N/N=C/c1ccc(Cl)cc1	-1.8
Cc1c(NC(=O)COC(=O)CN2C(=O)C(=O)c3ccccc32)c(=O)n(-c2ccccc2)n1C	3.8*
COc1ccc(NC(=O)c2cnn3c2NC(c2ccco2)CC3C(F)(F)F)cc1OC (stereo not drawn)	4.6*
COc1ccc2sc(C(=O)O)c(Br)c2c1	4.3*
C/C=C/CC(=O)Nc1nc(CC(=O)OCC)cs1	-0.2
COc1cccc(/C=C2\SC(=S)NC2=O)c1OC	-0.91
COc1ccc(Nc2sc(C(C)=O)cc2[N+](=O)[O-])cc1	1.4
Cc1ccc(C2CC(=O)C3=C(C2)Nc2ccccc2NC3c2ccc3c(c2)OCO3)cc1 (stereo not drawn)	-1.1
O=C1/C(=C/c2ccc3c(c2)OCO3)CCCc2ccccc21	-1.7
Cc1ccc(O)c(C2=NN3C(C2)c2ccccc2OC3C(C)C)c1 (stereo not drawn)	0.45
Cc1ccc(O)c(C(=O)NNC(=S)Nc2ccccc2C(F)(F)F)c1	5.4
CC1=N/C(=C/c2ccc(C)c(C)c2)C(=O)O1	-0.91
Cc1nc(-c2ccc(S(=O)(=O)NCCN(C)C)s2)cs1	-1.3
